Among the data in PubChem BioAssay (NCI) are growth values, retold here.

Some test systems named below: HCT-15 colon; HT29 colon; SNB-75 CNS; SNB-19 CNS; U251 CNS; PC-3 prostate; SK-MEL-5 melanoma; UACC-62 melanoma; LOX IMVI melanoma; SK-MEL-28 melanoma; SK-MEL-2 melanoma; EKVX NSCLC; SN12C renal; TK-10 renal; ACHN renal; CAKI-1 renal; A498 renal; CCRF-CEM leukemia; MOLT-4 leukemia; UO-31 renal.
Experiment in all cases: NCI-60 one-dose screen, 48 h (100 = growth as untreated, 0 = no growth, -100 = all killed)
Common to all, as to conditions: 10 µM unless noted

This is part of a sample that, as a whole, favours compounds with a hit. Of some 83,000 tested, about 20% had one in any assay.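 In brief: 96-well plates, 48 h treatment, single concentration, percent growth endpoint.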 Unmarked numbers belong to inactive results. Active and inactive are the calls of the source. The calls were made as follows: active = growth percent below 10; inactive = the rest.

For `Cc1cc(=O)[nH]c(=O)n1Cc1cn(-c2c3ccccc3nc3ccccc23)nn1`, the growth with HCT-15 colon was 79.2%; in the assay with HT29 colon, 113%; with SNB-75 CNS, 103%; in the assay on SNB-19 CNS, 87.3%; in the assay with U251 CNS it was 88.3%; in the assay with PC-3 prostate, 97.3%. Moreover, the growth is 78.9% in the assay on SK-MEL-5 melanoma; 85.2% in the assay on UACC-62 melanoma; 15.2% with LOX IMVI melanoma; 75.6% in the assay with SK-MEL-28 melanoma; 107% with SK-MEL-2 melanoma; 103% in the assay on EKVX NSCLC. Also, the growth with SN12C renal was 88.7%; in the assay on TK-10 renal, 96.1%; with ACHN renal, 87.4%; in the assay with CAKI-1 renal, 91%; with A498 renal, 101%; in the assay on CCRF-CEM leukemia it was 64.7%. Besides, the growth in the assay with MOLT-4 leukemia is 48.5%.

Consider `CCCCCCN(CCCCCC)c1ccc(/C=C2/SC(=O)NC2=O)c(C)c1`, for which the growth with HCT-15 colon was 75.7%; with HT29 colon it was 79.6%; with SNB-75 CNS it was 78.8%; in the assay with SNB-19 CNS, 96%; in the assay on U251 CNS, 75.5%; in the assay on PC-3 prostate, 69.8%. Also, the growth with SK-MEL-5 melanoma is 82.1%; with UACC-62 melanoma it was 73.1%; in the assay with LOX IMVI melanoma it was 86.5%; in the assay with SK-MEL-28 melanoma, 93.8%; with EKVX NSCLC, 79.1%; in the assay on SN12C renal, 80.7%. Besides, the growth was 64.1% with UO-31 renal; 108% with TK-10 renal; 93.4% in the assay on ACHN renal; 84.1% in the assay on CAKI-1 renal; 82.9% with A498 renal; 73% in the assay on CCRF-CEM leukemia.

`CCCCNC(=O)Oc1ccc(/C(=C(\C)c2ccc(Cl)cc2)c2ccc(OCCN(CC)CC)cc2)cc1`: the growth with HCT-15 colon was 19.5%; in the assay on HT29 colon, -10.2% (active); in the assay with SNB-75 CNS it was 64.9%; with SNB-19 CNS it was 86%; in the assay on U251 CNS it was 50.7%; in the assay on PC-3 prostate, 60.9%. Further, the growth in the assay with SK-MEL-5 melanoma was 78.4%; in the assay with UACC-62 melanoma, 74.6%; in the assay on LOX IMVI melanoma, 71.5%; in the assay on SK-MEL-28 melanoma it was 74.9%; with SK-MEL-2 melanoma it was 117%; in the assay with EKVX NSCLC, 75%. The growth was 75.4% in the assay with SN12C renal; 88.6% in the assay on TK-10 renal; 93.7% in the assay with ACHN renal; 81.4% in the assay on CAKI-1 renal; 71% in the assay on A498 renal; 58.4% in the assay with MOLT-4 leukemia.

In the case of `CN1CCN(c2ccc(-c3cc4c(Nc5ccc(F)c(Cl)c5)ncnn4c3)cc2)CC1`, the growth in the assay on HCT-15 colon was -12.8% (active); in the assay with HT29 colon, 7.09% (active); in the assay with SNB-75 CNS it was 80.5%; in the assay on SNB-19 CNS, 103%; in the assay with U251 CNS, 66%; with PC-3 prostate, 80.8%. Also, the growth in the assay on SK-MEL-5 melanoma was 87.5%; in the assay with UACC-62 melanoma, 53.2%; in the assay with LOX IMVI melanoma, -53.6% (active); in the assay on SK-MEL-28 melanoma, 71.5%; with EKVX NSCLC, 83.5%; in the assay on SN12C renal, 70.1%. Also, the growth is 82.7% in the assay with UO-31 renal; 73.6% in the assay with TK-10 renal; 44% in the assay on ACHN renal; 66.8% in the assay with CAKI-1 renal; 61.9% in the assay on A498 renal; 28.9% in the assay on CCRF-CEM leukemia. In the assay with MOLT-4 leukemia, the growth is 34.2%.

For the compound `O=c1c2cc(F)ccc2sc2c(NCCO)nc3ccccc3c12`, the growth in the assay with HCT-15 colon is 101%; in the assay with HT29 colon, 107%; with SNB-75 CNS it was 87%; in the assay on SNB-19 CNS, 94%; with U251 CNS, 97.6%; in the assay with PC-3 prostate, 105%. For the same compound, the growth in the assay with SK-MEL-5 melanoma is 99.4%; in the assay with UACC-62 melanoma it was 94.2%; with LOX IMVI melanoma, 97.2%; in the assay with SK-MEL-2 melanoma, 102%; in the assay on EKVX NSCLC, 83.3%; with SN12C renal, 98.4%. The growth in the assay with UO-31 renal was 77.8%; in the assay with TK-10 renal, 114%; with ACHN renal, 103%; with CAKI-1 renal it was 90.8%; in the assay on A498 renal it was 80.6%; in the assay on CCRF-CEM leukemia, 105%. The growth in the assay on MOLT-4 leukemia was 104%.

Regarding `CCc1cccc2c3c(sc12)C(c1ccc(F)cc1)C(C#N)=C(N)O3` (stereo not drawn), the growth with HCT-15 colon was 14.5%; with HT29 colon it was 12.7%; with SNB-75 CNS it was 24.1%; in the assay with SNB-19 CNS, 39.8%; with U251 CNS, 29.2%; with PC-3 prostate, 20.4%. Moreover, the growth was 27.4% in the assay with SK-MEL-5 melanoma; 39% in the assay with UACC-62 melanoma; 60.5% with SK-MEL-28 melanoma; 57% in the assay with SK-MEL-2 melanoma; 51% in the assay on EKVX NSCLC; 32.7% in the assay on SN12C renal. The growth with UO-31 renal was 48.9%; with TK-10 renal, 77.8%; with ACHN renal, 30.1%; in the assay with CAKI-1 renal it was 14.5%; with A498 renal, 7.3% (active); in the assay on CCRF-CEM leukemia, 15.1%.

`CC(=O)c1ccc(Nc2nc(C(C)=O)c(C)s2)cc1`: the growth is 97.4% in the assay with HCT-15 colon; 100% in the assay on HT29 colon; 73.6% in the assay with SNB-75 CNS; 97.5% in the assay on SNB-19 CNS; 100% with U251 CNS; 95.3% in the assay on PC-3 prostate. Further, the growth was 99.9% in the assay on SK-MEL-5 melanoma; 96.1% in the assay on UACC-62 melanoma; 103% in the assay with SK-MEL-28 melanoma; 105% in the assay with SK-MEL-2 melanoma; 93.2% in the assay with EKVX NSCLC; 103% in the assay on SN12C renal. Also, the growth was 92.1% in the assay on UO-31 renal; 112% with TK-10 renal; 100% with ACHN renal; 88.2% with CAKI-1 renal; -17.9% (active) in the assay with A498 renal; 90.9% with CCRF-CEM leukemia. The growth with MOLT-4 leukemia is 100%.

On to `Cc1nc2ccccc2c(/C=C/c2ccc(Cl)cc2)c1C(=O)/C=C/c1ccc(C(F)(F)F)cc1`, for which the growth with HCT-15 colon was -31.6% (active); with HT29 colon, 3.52% (active); in the assay with SNB-75 CNS it was -79.6% (active); in the assay with SNB-19 CNS, -80.4% (active); with U251 CNS, -84.5% (active); in the assay with PC-3 prostate, -52.3% (active). Also, the growth in the assay with SK-MEL-5 melanoma is -94.6% (active); with UACC-62 melanoma, -59.3% (active); with LOX IMVI melanoma, -89% (active); in the assay with SK-MEL-2 melanoma it was -31.9% (active); in the assay with EKVX NSCLC, -60.1% (active); in the assay with SN12C renal, -70.7% (active). In addition, the growth with TK-10 renal was -82.8% (active); in the assay with ACHN renal, -100% (active); with CAKI-1 renal, -95.4% (active); in the assay on A498 renal, -89.5% (active); in the assay with CCRF-CEM leukemia, 8.6% (active); in the assay on MOLT-4 leukemia it was 0.0825% (active).
